# Paper PMC4336329 (PLoS ONE, 2015)
# Hit rate of the full screen: of about 310,000 compounds, about 2,200 (0.71%) showed an effect of 50% or more. The effect is printed as a negative number. This excerpt belongs to a sample that is enriched for strong results.
# Target: human ether-à-go-go-related gene (hERG) potassium channel (human, UniProt Q12809)
# Assay: primary screen, population patch clamp on CHO cells stably expressing hERG; higher = less effect of the substance
# Chain of human ether-à-go-go-related gene (hERG) potassium channel (Q12809 whole entry, looked up): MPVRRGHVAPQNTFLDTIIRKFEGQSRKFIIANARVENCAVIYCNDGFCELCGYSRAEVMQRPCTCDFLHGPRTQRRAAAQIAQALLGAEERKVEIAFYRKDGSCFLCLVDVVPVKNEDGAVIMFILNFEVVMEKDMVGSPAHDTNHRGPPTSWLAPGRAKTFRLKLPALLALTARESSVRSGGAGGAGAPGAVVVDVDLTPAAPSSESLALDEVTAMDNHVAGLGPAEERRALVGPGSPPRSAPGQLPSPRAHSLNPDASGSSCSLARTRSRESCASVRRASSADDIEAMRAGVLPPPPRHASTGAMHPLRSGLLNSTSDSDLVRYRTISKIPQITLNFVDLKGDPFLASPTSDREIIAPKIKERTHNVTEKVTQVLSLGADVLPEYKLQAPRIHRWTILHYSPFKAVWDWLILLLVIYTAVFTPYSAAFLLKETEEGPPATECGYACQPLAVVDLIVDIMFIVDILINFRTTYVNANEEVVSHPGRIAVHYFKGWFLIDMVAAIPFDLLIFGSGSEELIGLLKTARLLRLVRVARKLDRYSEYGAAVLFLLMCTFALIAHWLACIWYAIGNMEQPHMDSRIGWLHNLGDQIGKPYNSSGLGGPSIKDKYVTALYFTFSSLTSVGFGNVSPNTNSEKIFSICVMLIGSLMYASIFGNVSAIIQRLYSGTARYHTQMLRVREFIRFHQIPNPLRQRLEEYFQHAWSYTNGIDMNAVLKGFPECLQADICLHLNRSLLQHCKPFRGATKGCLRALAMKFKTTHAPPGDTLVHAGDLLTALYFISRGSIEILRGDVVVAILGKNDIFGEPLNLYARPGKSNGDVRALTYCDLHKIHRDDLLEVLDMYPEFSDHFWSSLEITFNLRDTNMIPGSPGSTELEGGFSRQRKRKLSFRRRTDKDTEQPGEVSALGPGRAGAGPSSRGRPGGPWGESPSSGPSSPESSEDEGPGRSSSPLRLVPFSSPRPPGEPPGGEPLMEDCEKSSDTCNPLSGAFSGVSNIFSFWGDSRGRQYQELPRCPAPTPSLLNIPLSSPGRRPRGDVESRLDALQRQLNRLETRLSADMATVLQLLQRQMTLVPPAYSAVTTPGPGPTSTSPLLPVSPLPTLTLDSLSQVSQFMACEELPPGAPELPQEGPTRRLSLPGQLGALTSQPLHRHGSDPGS
row,Structure (SMILES),"hERG current change (%, negative = inhibition) at 1uM"
1,Oc1ccc(C[C@H]2CNCCN2CCc2cccc(F)c2)cc1,7.34%
2,CN(CC(=O)Nc1cccc(F)c1)C(=O)c1cc(S(=O)(=O)N2CCCCC2)ccc1N1CCOCC1,3.68%
3,CC1CCN(S(=O)C23CC4CC(CC(C4)C2)C3)CC1 (centres unmarked),16.3%
4,O=C(Nc1ccc(F)cc1)N1CCN(CCc2ccccc2)CC1,-9.52%
5,COc1ccccc1NC(=O)N1CCN(c2ccc3nnc(-c4ccc(F)cc4)n3n2)CC1,13.5%
6,Cc1ccc(C2=NN(CCC(=O)NCCCN3CCOCC3)C(=O)CC2)cc1,-9.94%
7,CCC(C)(C)c1ccc(OCCCC[n+]2cccc(C)c2C)c(C(C)(C)CC)c1.[Br-],-52.7%
8,CCOc1cc(C(=O)Nc2cccc3ncccc23)cc(OCC)c1OCC,-2.81%
9,CCCCCC(=O)Nc1ccc(N2CCN(CC)CC2)c(Cl)c1,-55.6%
10,Cc1ccc(NC(=O)Cn2cccc2C2=NC(c3ccccc3)CO2)c(C)c1 (centres unmarked),3.9%
11,CCCNC(=O)N1[C@H]2CC[C@@H]1C(C(=O)OC)=C(c1ccc3ccccc3c1)C2,4.04%
12,COc1ccc(CNCCc2ccc(Cl)cc2Cl)cc1,13.2%
13,Br.N=C1c2ccccc2CN1NC(=O)C1CC1,7.71%
14,COc1ccc(Nc2nc(NCCCN3CCOCC3)nc(N)c2[N+](=O)[O-])cc1,3.71%
15,CCC(NS(=O)(=O)c1ccc(C)cc1)C(=O)Nc1ccc(NC(C)=O)cc1 (centres unmarked),-1.54%
16,COc1ccccc1N1CCN(CCCCCCOc2ccc(F)cc2)CC1,-7.53%
17,CSc1ccc(S(=O)(=O)N2CCC(C(=O)Nc3ccccc3C(F)(F)F)CC2)cc1,11.7%
18,Cc1cc(=O)n2nc(N3CCC(C(=O)NCC(C)c4ccccc4)CC3)sc2n1 (centres unmarked),11.7%
19,CCN(Cc1nc2ccccc2c(=O)[nH]1)Cc1cc(=O)oc2cc(OC)ccc12,-25.6%
20,CCCCN(C)CCCNC(=O)C1CCC(CNS(=O)(=O)c2c(C)cc(C)cc2C)CC1 (centres unmarked),-76.3%

row,Structure (SMILES),"hERG current change (%, negative = inhibition) at 1uM"
1,CN1CCN(Cc2nc(N)nc(Nc3ccc4c(c3)OCCO4)n2)CC1,3.07%
2,Clc1ccc2nc(C3CCN(Cc4ccccc4)CC3)[nH]c2c1,-73.7%
3,Cc1ccc([C@H]2C(C#N)=C(N)Oc3cc(C)oc(=O)c32)o1,12.8%
4,C/C(=N\NC(=O)CN1CCN(Cc2ccc(C)cc2)CC1)c1ccncc1,-77.9%
5,CCN(C(=O)CSc1nnnn1-c1ccccc1)c1c(N)n(Cc2ccccc2)c(=O)[nH]c1=O,15.9%
6,CCOC(=O)C1(CCOC)CCN(Cc2ccc(C(=O)OC)cc2)CC1,0.201%
7,COc1cccc(/C=C/C(=O)OCC(=O)NC2CC2)c1,10.5%
8,COc1ccc(CC(=O)Nc2c(C(=O)N3CCN(c4ccccc4)CC3)oc3ccccc23)cc1OC,-8.82%
9,Cc1cccc(NS(=O)(=O)c2cccc([N+](=O)[O-])c2)n1,13.7%
10,Cc1ccc(NC(=O)Cc2ccc([N+](=O)[O-])cc2)c(Br)c1,5.32%
11,CCC(=O)/C=C1\Sc2ccccc2N1CC,4.38%
12,CCn1c(SCC(=O)NCc2ccc3c(c2)OCO3)nnc1-c1c[nH]c2ccccc12,14.9%
13,CC1CCCN(C(=O)Cn2nnc(-c3ccc(S(C)(=O)=O)cc3)n2)C1 (centres unmarked),21.2%
14,O=c1oc2cc(Oc3ccc(C(F)(F)F)cc3[N+](=O)[O-])ccc2c2c1CCCC2,7.24%
15,CC(Cc1ccccc1Sc1ccc(O)cc1)N(C)C.CCO.Cl (centres unmarked),-73.1%
16,Cn1c(-c2ccccc2)cnc1NCc1ccc(-c2ccccc2)cc1.O=C(O)C(=O)O,11%
17,NC(=O)c1nsc(C(=O)N(CC(=O)NCc2ccco2)c2ccccc2F)c1N,1.03%
18,CCOc1ccccc1NC(=O)CSc1nc2cccnc2n1C,5.84%
19,COc1ccc(-n2c(SCC(=O)NCc3cccs3)nc3[nH]ncc3c2=O)cc1,-7.44%
20,OCCC1CN(C2CCN(c3ccccc3)CC2)CCN1Cc1ccc(F)c(F)c1 (centres unmarked),-71.1%

row,Structure (SMILES),"hERG current change (%, negative = inhibition) at 1uM"
1,CCOC(=O)C1(CCOc2ccccc2)CCN(C(=O)c2cncs2)CC1,-27.4%
2,Cc1ccc(C(=O)N/C(=C\c2ccc(-c3ccc(Br)cc3)o2)C(=O)NC2CCS(=O)(=O)C2)cc1 (centres unmarked),7.85%
3,CCOc1ccc(OCCC(=O)Nc2ccc3c(c2)OCO3)cc1,11.1%
4,OCCC1CN(Cc2cccn2-c2nccs2)CCN1C1CCCCC1 (centres unmarked),-4.43%
5,COc1ccc(C(=O)C2CCCN(Cc3cccn3-c3ccccn3)C2)c(C)c1 (centres unmarked),-84.8%
6,COc1ccc(OCC(=O)NCCCNC(=O)COc2ccc(OC)cc2)cc1,4.68%
7,O=C1CC2(CCN(C(=O)c3ccccc3F)CC2)Oc2ccccc21,-47.9%
8,CCOC(=O)c1c(CN2CCCCC2)n(C)c2cc(Br)c(O)cc12,-68.8%
9,CCCCNC(=O)/C(=C\c1ccc([N+](=O)[O-])o1)NC(=O)c1ccccc1,-6.47%
10,Cc1occc1-c1nnc(SCC(=O)NC2CCCC2)n1-c1ccccc1,0.492%
11,Cc1nc2cc(NC(=O)NCc3ccccc3)ccc2o1,16.2%
12,CCOC(=O)c1sc(NC(=O)CCN2CCN(C)CC2)c(C(=O)OCC)c1C,-15.3%
13,c1ccc(CSc2nnc(-c3ccco3)n2Cc2ccccc2)cc1,-6.43%
14,COc1ccc(OCC(=O)N2CCC(n3nccc3NC(=O)C3CC3)CC2)cc1,-1.98%
15,COc1ccc(N2CCN(C(=O)CSc3ccc([N+](=O)[O-])cc3)CC2)cc1,-85.1%
16,O=C(NCc1cccs1)c1ccccc1,7.23%
17,Cc1c(Br)c([N+](=O)[O-])nn1C(C)C(=O)NCc1cccnc1 (centres unmarked),-7.67%
18,COc1ccc(NC(=S)N2CCC(c3nc4ccc(Cl)cc4[nH]3)CC2)c(OC)c1,1.15%
19,COc1ccc(S(=O)(=O)NC2CCCCC2)cc1C(=O)N1CCCCC1,0.2%
